The panel holds about 83,000 compounds, 20% with a hit somewhere; the sample as a whole holds those more often.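 Negative percent growth values reflect cell death: -40 means 40% of the cells present at the start died, and -100 means all died.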 A number with no mark means an inactive call. Calls of active or inactive are those of the source. Rule for the calls: active = growth percent below 10; inactive = the rest.
Legend:
Assay in all cases: NCI-60 one-dose screen, 48 h (100 = growth as untreated, 0 = no growth, -100 = all killed)
Conditions in all cases: 10 µM unless noted
[1] = test system: SK-MEL-2 melanoma
[2] = test system: SN12C renal
[3] = test system: UO-31 renal
[4] = test system: TK-10 renal
[5] = test system: ACHN renal
[6] = test system: CAKI-1 renal
[7] = test system: A498 renal
[8] = test system: CCRF-CEM leukemia
[9] = test system: MOLT-4 leukemia
[10] = test system: SR leukemia
[11] = test system: OVCAR-8 ovarian
[12] = test system: OVCAR-5 ovarian
[13] = test system: OVCAR-4 ovarian
[14] = test system: SK-OV-3 ovarian
[15] = test system: IGROV1 ovarian
[16] = test system: OVCAR-3 ovarian
[17] = test system: HS 578T breast
[18] = test system: NCI/ADR-RES ovarian
[19] = test system: RPMI-8226 leukemia

Work on `C=CCn1c(SCC(=O)Nc2ccc(C(=O)/C=C/c3ccc(OC)cc3)cc2)nnc1-c1ccccc1` yielded a growth [1] of 82.4%, a growth [2] of 89.2% and a growth [3] of 69.4%. It also gave a growth [4] of 98%, a growth [5] of 92.5% and a growth [6] of 93.1%. The growth [7] was 97.3%, the growth [8] was 84.5% and the growth [9] was 61.1%. It also gave a growth [10] of 85.3%, a growth [11] of 101% and a growth [12] of 82.7%. The growth [13] was 77.4%, the growth [14] was 106% and the growth [15] was 84.9%. The growth [16] was 89.5%, the growth [17] was 100% and the growth [18] was 89.1%.

Work on `CN(Cc1cnc2nc(N)nc(N)c2n1)c1c(Cl)cc(C(=O)NC(CCC(=O)O)C(=O)O)cc1Cl` (stereo not drawn) yielded a growth [1] of 59.8%, a growth [2] of 26.3% and a growth [3] of 11.5%. For the same molecule, the growth [4] was 36%, the growth [5] was 29% and the growth [6] was -20% (active). For the same molecule, the growth [7] was 47.7%, the growth [8] was 34.8% and the growth [9] was 25.8%. The growth [10] was 42.4%, the growth [19] was 45.3% and the growth [11] was 17.8%. For the same molecule, the growth [12] was 48.7%, the growth [13] was 55.1% and the growth [14] was 56.3%. The growth [15] was 28.3%, the growth [16] was 48.1% and the growth [17] was 66.1%. The growth [18] was 35.1%.

In the case of `C#CCOc1cccc(-c2ncc3cc(NC(=O)CCl)ccc3n2)c1`, the growth [1] is reported as 22.7%, the growth [2] is reported as -42.5% (active) and the growth [3] is reported as 50.9%. For the same molecule, the growth [4] was 78.9%, the growth [5] was -87.2% (active) and the growth [6] was -27.3% (active). The growth [7] was 88.1%, the growth [8] was -16.8% (active) and the growth [9] was 0.493% (active). For the same molecule, the growth [10] was -28.2% (active), the growth [19] was -24.9% (active) and the growth [11] was 6.25% (active). The growth [12] was -58.8% (active), the growth [13] was -28.2% (active) and the growth [14] was 76.8%. The growth [15] was -52.7% (active), the growth [16] was -51.2% (active) and the growth [17] was 31.7%. The growth [18] was 7.12% (active).

For `CC(O)c1ncc(/C=C2\SC(=S)N(Cc3ccccc3)C2=O)s1` (stereo not drawn), the growth [1] was 91%, the growth [2] was 110% and the growth [3] was 85.8%. It also gave a growth [4] of 33.7%, a growth [5] of 95.6% and a growth [6] of 93.4%. For the same molecule, the growth [7] was 100%, the growth [8] was 98.6% and the growth [9] was 108%. The growth [10] was 82.4%, the growth [19] was 52.3% and the growth [11] was 102%. It also gave a growth [12] of 98.6%, a growth [13] of 85.1% and a growth [14] of 96.6%. For the same molecule, the growth [15] was 100%, the growth [16] was 97.2% and the growth [17] was 109%. For the same molecule, the growth [18] was 99.5%.

With `CN1CCN(CCCOc2ccc3ncnc(Nc4ccc(Oc5cccc(F)c5)c(Cl)c4)c3c2)CC1` the growth [1] was -8.81% (active), the growth [2] was 49.4% and the growth [3] was 34.2%. For the same molecule, the growth [4] was 37%, the growth [5] was -11.3% (active) and the growth [6] was 5.24% (active). For the same molecule, the growth [7] was 33.2%, the growth [8] was -6.61% (active) and the growth [9] was -3.25% (active). For the same molecule, the growth [10] was 1.08% (active), the growth [19] was -30.1% (active) and the growth [11] was 31.6%. For the same molecule, the growth [12] was 25.4%, the growth [13] was 3.58% (active) and the growth [14] was 8.4% (active). For the same molecule, the growth [15] was -5.39% (active), the growth [16] was 0.254% (active) and the growth [17] was 42.3%. The growth [18] was 41.9%.

`C#CCOc1ccc2ncnc(Nc3cccc(NC(=O)CCl)c3)c2c1` showed a growth [1] of 69.7%, a growth [2] of 69.4% and a growth [3] of 59.5%. For the same molecule, the growth [4] was 73.4%, the growth [5] was 65.8% and the growth [6] was 81.2%. It also gave a growth [7] of 89.1%, a growth [8] of 16.1% and a growth [9] of 18.1%. For the same molecule, the growth [10] was 30.3%, the growth [19] was 64.2% and the growth [11] was 54.6%. For the same molecule, the growth [12] was 104%, the growth [13] was 82.7% and the growth [14] was 113%. The growth [15] was -37.7% (active), the growth [16] was 51.3% and the growth [17] was 90.5%. It also gave a growth [18] of 90.8%.

`Cc1ccc2[nH]c(=O)c3c(c2c1)OC(N)=C(C#N)C31C(=O)c2cccc3cccc1c23` (stereo not drawn) gave a growth [1] of 110%, a growth [2] of 97.8% and a growth [3] of 77.7%. It also gave a growth [4] of 123%, a growth [5] of 95.5% and a growth [6] of 90.9%. It also gave a growth [7] of 107%, a growth [8] of 95.3% and a growth [9] of 88.1%. It also gave a growth [10] of 92.9%, a growth [19] of 97.8% and a growth [11] of 103%. The growth [12] was 97.4%, the growth [13] was 89.4% and the growth [14] was 105%. For the same molecule, the growth [15] was 90%, the growth [16] was 101% and the growth [17] was 93.9%. The growth [18] was 102%.

In the case of `COc1ccccc1NC(=O)c1ccc(/C=C/C(=O)c2nccn2C)cc1`, the growth [1] is reported as -27.4% (active), the growth [2] is reported as -80.4% (active) and the growth [3] is reported as -94.5% (active). The growth [4] was -45.6% (active), the growth [5] was -100% (active) and the growth [6] was -38.7% (active). The growth [7] was -39.8% (active), the growth [8] was -11.6% (active) and the growth [9] was 0.601% (active). For the same molecule, the growth [10] was -18.2% (active), the growth [19] was -35% (active) and the growth [11] was 4.61% (active). For the same molecule, the growth [12] was -80.9% (active), the growth [13] was -34.8% (active) and the growth [14] was 15.8%. The growth [15] was -56.5% (active), the growth [16] was -90.9% (active) and the growth [17] was 35.5%. For the same molecule, the growth [18] was 5.75% (active).

`COc1cc(/C=N/Nc2ccccc2F)cc(OC)c1OC` showed a growth [1] of 90.2%, a growth [2] of 97.1% and a growth [3] of 68.8%. For the same molecule, the growth [4] was 157%, the growth [5] was 81.3% and the growth [6] was 50.8%. It also gave a growth [7] of 92.8%, a growth [8] of 75.2% and a growth [9] of 83.9%. For the same molecule, the growth [10] was 90.9%, the growth [19] was 83.8% and the growth [11] was 92%. It also gave a growth [12] of 94.6%, a growth [13] of 92.3% and a growth [14] of 111%. For the same molecule, the growth [15] was 86.1%, the growth [16] was 108% and the growth [17] was 94.9%. It also gave a growth [18] of 99.6%.

Molecule `O=C(Nc1cccnc1Nc1ccc(Cl)cc1)c1cn(Cc2ccc(F)cc2)nn1` has a growth [1] of 102%, a growth [2] of 95.9% and a growth [3] of 70.9%. It also gave a growth [4] of 96.9%, a growth [5] of 101% and a growth [6] of 93.1%. The growth [7] was 88.6%, the growth [8] was 98.6% and the growth [9] was 106%. For the same molecule, the growth [10] was 106%, the growth [19] was 85% and the growth [11] was 96.2%. It also gave a growth [12] of 105%, a growth [13] of 89.8% and a growth [14] of 108%. It also gave a growth [15] of 107%, a growth [16] of 107% and a growth [17] of 93.2%. It also gave a growth [18] of 96.2%.

`CN(C)Cc1ccc(C(=O)Nc2ccc3ncnc(Nc4ccc(Oc5cccc(F)c5)c(Cl)c4)c3c2)cc1` was tested, and the growth [1] was -27.1% (active), the growth [2] was 11.4% and the growth [3] was 16%. For the same molecule, the growth [4] was 1.66% (active), the growth [5] was -85.8% (active) and the growth [6] was -42.2% (active). For the same molecule, the growth [7] was 19.2%, the growth [8] was -0.132% (active) and the growth [9] was -13.2% (active). For the same molecule, the growth [10] was -18.1% (active), the growth [19] was -24.7% (active) and the growth [11] was 14.2%. For the same molecule, the growth [12] was -28.7% (active), the growth [13] was -24.4% (active) and the growth [14] was 19%. The growth [15] was -50.7% (active), the growth [16] was -24.2% (active) and the growth [17] was -11.7% (active). For the same molecule, the growth [18] was 22.7%.

Source: PubChem BioAssay (NCI)
